In PubChem BioAssay (Tox21) one finds Potency data, which are given here for 53 molecules.

“And” between values parts separate entries of the source, which are not always exact repeats. Identical values can stand only once. Results filed as inconclusive are left out. The source made the active and inactive calls. Calls come from the whole dose curve; as a rule, active = well fitted curve in the direction sought with a large enough effect in the repeat runs; inconclusive = weak or mixed curves; inactive = no such curve, though single readings can be large; an effect the other way counts as inactive or inconclusive.

Assay [1] can be described thus: qHTS assay to identify small molecule agonists of the RXR signaling pathway - cell viability counter screen (AID 1159529). Note: nearly all actives have a fitted effect of over 50% in size. In a few lines:
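HEK 293T RXRa-bla cells, 2% CS-FBS; 5 h settle; cpd 16 h 37 C, 5% CO2; CellTiter-Glo 30 min RT, luminescence. Tetraoctyl ammonium bromide as positive control.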
In general terms: In qHTS, concentration-response curves come from the screen itself.

Assay [2] can be described thus: qHTS assay to identify small molecule antagonists of the retinoid acid receptor (RAR) signaling pathway - cell viability counter screen (AID 1159551). Note: nearly all actives have a fitted effect of over 35% in size. The essentials: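 Cytotoxicity counter screen: ATP content quantified by CellTiter-Glo luminescence in C3RL4 cells treated 6 hr at 37 C with compound and retinol (1 uM final). Cells plated at 1,000/well and cultured overnight before dosing.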

A short description of assay [3]: qHTS assay to identify small molecule antagonists of the retinoic acid receptor (RAR) signaling pathway (AID 1159552; note: nearly all actives have a fitted effect of over 50% in size). In a few lines:
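Cells of the C3RL4 line were seeded, incubated overnight, then dosed with compounds in DMSO followed immediately by retinol (1 uM final). Six hours later luciferase detection reagent went in; signal was measured after 30 min at RT.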
Potency is the fitted concentration of half-maximal effect.

Regarding `CCCCn1cc[n+](C)c1` (tested in a mixture with another compound), the Potency result in assay [1] and in assay [2] was “inactive” in each case.
As to `CNC(=O)O/N=C(\C)C(C)S(C)(=O)=O` (stereo unspecified), the Potency entry in assay [1] and in assay [2] was “inactive” throughout.
On to `Clc1ccc(C2(Cn3cncn3)OCCO2)c(Cl)c1`, for which the Potency entry in assay [1] and in assay [2] was “inactive” in each case.
Turning to `CC(=O)[O-].CC(=O)[O-].O.O.[Zn+2]`, the Potency entry in assay [1] and in assay [2] was “inactive” each time.
Consider `CC(Cc1ccc(OCC(=O)O)cc1)NCC(O)c1csc(C(F)(F)F)n1` (stereo unspecified), for which the Potency entry in assay [1] and in assay [2] was “inactive” in each case.
Take `CCCCn1cc[n+](C)c1.[Cl][Fe-]([Cl])([Cl])[Cl]`: the Potency result in assay [1] and in assay [2] was “inactive” in each case.
For `C[C@@H]1CC2=CC(=O)CC[C@@H]2[C@H]2CC[C@@]3(C)[C@@H](CC[C@]3(C)O)[C@@H]21`, the Potency result in assay [1] and in assay [2] was “inactive” in each case.
`Clc1ccc(C(c2ccc(Cl)cc2)C(Cl)Cl)cc1`: in assay [1], the Potency was 39.5 µM (active) and 38.9 µM (active). In assay [2], the Potency result is “inactive”.
Take `CCCCCON=O`: the Potency result in assay [1] and in assay [2] was “inactive” throughout.
Turning to `CNN`, the Potency result in assay [1] and in assay [2] was “inactive” each time.
As for `N#Cc1c[nH]cc1-c1cccc2c1OC(F)(F)O2`, the Potency result in assay [1] and in assay [2] was “inactive” throughout.
Consider `COc1cnc(OC)n2nc(NS(=O)(=O)c3c(OCC(F)F)cccc3C(F)(F)F)nc12`, for which the Potency result in assay [1] and in assay [2] was “inactive” in each case.
As for `[C-]1=CC=CC1.[Cl][Zr+2][Cl].c1cc[cH-]c1`, the Potency result in assay [1] and in assay [2] was “inactive” in each case.
On to `[Cl-].[Cl-].[Sn+2]`, for which the Potency result in assay [1] and in assay [2] was “inactive” in each case.
Regarding `CCN(CC)CCN1C(=O)CN=C(c2ccccc2F)c2cc(Cl)ccc21`, the Potency entry in assay [1] and in assay [2] was “inactive” throughout.
Consider `ClC1=C(Cl)[C@]2(Cl)[C@H]3[C@H]([C@@H]4C=C[C@H]3C4)[C@@]1(Cl)C2(Cl)Cl`, for which the Potency in assay [1] was 49 µM (active). For the same molecule, the Potency result in assay [2] was “inactive”.
Consider `CC(C)C(Br)C(=O)NC(N)=O` (stereo unspecified), for which the Potency entry in assay [1] was “inactive”.
Take `C1=CCC=C1`: the Potency entry in assay [1] and in assay [2] was “inactive” each time.
As to `CC(=O)[O-].CC(=O)[O-].O.O.O.[Pb+2]`, the Potency entry in assay [1] and in assay [2] was “inactive” in each case.
Turning to `CC(=O)[O-].CC(=O)[O-].CC(=O)[O-].[Cr+3]`, the Potency entry in assay [1] and in assay [2] was “inactive” each time.
As for `CO/N=C(\C(=O)OC)c1ccccc1CO/N=C(\C)c1cccc(C(F)(F)F)c1`, in assay [1], the Potency entry was “inactive”.
On to `Cc1nn(-c2cc(NS(C)(=O)=O)c(Cl)cc2Cl)c(=O)n1C(F)F`, for which the Potency result in assay [1] and in assay [2] was “inactive” throughout.
With `CCC(C)Br` (stereo unspecified), the Potency result in assay [1] and in assay [2] was “inactive” each time.
For the molecule `CC(=O)[O-].CC(=O)[O-].[Co+2]`, the Potency result in assay [1] and in assay [2] was “inactive” throughout.
As for `CN=C=O`, the Potency entry in assay [1] and in assay [2] was “inactive” throughout.
Regarding `CC[C@H](C)[C@H]1O[C@]2(C=C[C@@H]1C)C[C@@H]1C[C@@H](C/C=C(\C)[C@@H](O[C@H]3C[C@H](OC)[C@@H](O[C@H]4C[C@H](OC)[C@@H](NC)[C@H](C)O4)[C@H](C)O3)[C@@H](C)/C=C/C=C3\CO[C@@H]4[C@H](O)C(C)=C[C@@H](C(=O)O1)[C@]34O)O2`, the Potency is 4.36 µM (active) in assay [1] and 13.7 µM (active) in assay [2].
The matching figures for `Cc1ccc(C)c2ccccc12`: “inactive” and “inactive”.
In the same order, the values of `COc1ccc2c(c1OC)C(=O)O[C@@H]2[C@H]1c2cc3c(cc2CCN1C)OCO3` are “inactive” and “inactive”.
In the same order, the values of `CCn1cc[n+](C)c1` (tested in a mixture with another compound) are “inactive” and “inactive”.
For `CCN(CC)C(=S)S`, the Potency in assay [1] is 19.4 µM (active).
As for `COP(=S)(NC(C)C)Oc1ccc(C)cc1[N+](=O)[O-]` (stereo unspecified), the Potency entry in assay [1] and in assay [2] was “inactive” throughout.
For the molecule `O=C(O)[C@H](O)[C@@H](O)C(=O)O`, the Potency entry in assay [1] and in assay [2] was “inactive” each time.
Consider `CCC[CH2][Sn]([CH2]CCC)([CH2]CCC)[O][Sn]([CH2]CCC)([CH2]CCC)[CH2]CCC`, for which the Potency is 0.479 µM (active) in assay [1] and 1.5 µM (active) in assay [2].
As for `O.O.O.O.O.O.O=S(=O)([O-])[O-].[Ni+2]`, the Potency result in assay [1] and in assay [2] was “inactive” throughout.
As for `Clc1ccc(C(Cl)(Cl)Cl)cc1Cl`, the Potency entry in assay [1] and in assay [2] was “inactive” in each case.
For `C=Cc1cccc(CCl)c1`, the Potency result in assay [1] and in assay [2] was “inactive” each time.
Take `CO/N=C(/C1=NOCCO1)c1ccccc1Oc1ncnc(Oc2ccccc2Cl)c1F`: the Potency entry in assay [1] and in assay [2] was “inactive” in each case.
Regarding `O=S1(=O)OCC2C(CO1)C1(Cl)C(Cl)=C(Cl)C2(Cl)C1(Cl)Cl` (stereo unspecified), the Potency in assay [1] was 43.6 µM (active).
For the molecule `CNC(=O)/C=C(\C)OP(=O)(OC)OC`, the Potency result in assay [1] and in assay [2] was “inactive” each time.
As to `CC(Cl)CCl` (stereo unspecified), the Potency entry in assay [1], in assay [2] and in assay [3] was “inactive” throughout.
With `Cc1ccc2cc3c(ccc4ccccc43)c3c2c1CC3`, the Potency entry in assay [1], in assay [2] and in assay [3] was “inactive” in each case.
For the molecule `COP(=S)(OC)Oc1nc(Cl)c(Cl)cc1Cl`, the Potency entry in assay [1], in assay [2] and in assay [3] was “inactive” throughout.
Take `N#CSCc1ccccc1`: the Potency entry in assay [1] and in assay [2] was “inactive” in each case. Also, the Potency in assay [3] is 48.8 µM (active).
Turning to `O=[N+]([O-])c1ccc(Cl)c(Cl)c1Cl`, the Potency result in assay [1], in assay [2] and in assay [3] was “inactive” each time.
Turning to `Cc1cc2c3c(c1)C(c1ccccc1)=N[C@@H](NC(=O)c1ccncc1)C(=O)N3CC2`, the Potency entry in assay [1], in assay [2] and in assay [3] was “inactive” each time.
Take `Nc1nc(N)c(N)c(N)n1`: the Potency result in assay [1], in assay [2] and in assay [3] was “inactive” each time.
Consider `CC(Cc1ccc2c(c1)OCO2)NO` (stereo unspecified), for which the Potency entry in assay [1], in assay [2] and in assay [3] was “inactive” throughout.
As for `CN1C2CCC(C)(C)C1CC(OC(=O)C(O)(c1cccs1)c1cccs1)C2` (stereo unspecified), the Potency result in assay [1], in assay [2] and in assay [3] was “inactive” in each case.
As for `CC(=O)[O][Pb]([c]1ccccc1)([c]1ccccc1)[c]1ccccc1`, the values for the Potency in assay [1], in assay [2] and in assay [3] were 2.45 µM (active), 9.69 µM (active) and 0.486 µM (active), respectively.
`CCCCN(CCCC)C(=S)[S-].CCCCN(CCCC)C(=S)[S-].[Ni+2]`: the Potency entry in assay [1], in assay [2] and in assay [3] was “inactive” in each case.
As to `CN1C(=O)[C@@H](NC(=O)c2cc3ccccc3[nH]2)N=C(c2ccccc2)c2ccccc21`, the Potency result in assay [1], in assay [2] and in assay [3] was “inactive” each time.
With `CN(C)C(=S)SSC(=S)N(C)C`, the Potency in assay [1] was 272 nM (active) and 692 nM (active) and 268 nM (active); in assay [2] it was 67.6 µM (active); in assay [3], 214 nM (active) and 306 nM (active).
Regarding `Oc1cccc(Cl)c1Cl`, the Potency in assay [1] is 49.2 µM (active). Further, the Potency result in assay [2] and in assay [3] was “inactive” in each case.
